The list is not random: actives were taken first. Their share in the collection is about 10%.
FLuc inh-1 = inhibitors of firefly (Photinus pyralis) luciferase; P08659; purified P. pyralis luciferase, luminescence, biochemical; Potency, µM (titrated, usually from 115 µM), hits mostly inhibitors; 76,000 compounds, 2.5% hits; AID 1347043; note: % is set by controls: 0 for no effect and ±100 for the full control effect; nearly all actives have a fitted effect of over 65% in size
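Purified 10nM P. pyralis luciferase with 10uM D-luciferin and 10uM ATP in 50mM Tris acetate pH 7.5, 10mM Mg acetate, 0.01% Tween-20, 0.05% BSA. qHTS titration; luminescence read by CCD imager.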
hNpr1 antagonist = antagonists of human natriuretic peptide receptor Npr1; HEK293 hNpr1 GloSensor cGMP, ANP-stimulated luminescence; 76,000 compounds, 1.6% hits; Potency, µM (top dose mostly 46.3 µM), inactives show at the highest dose activity change, negative = inhibition, actives largely listed as inhibitors; P16066; calls by dose curve; note: % is set by controls: 0 for no effect and ±100 for the full control effect; nearly all actives have a fitted effect of over 60% in size
Target sequence (P16066 whole entry, looked up): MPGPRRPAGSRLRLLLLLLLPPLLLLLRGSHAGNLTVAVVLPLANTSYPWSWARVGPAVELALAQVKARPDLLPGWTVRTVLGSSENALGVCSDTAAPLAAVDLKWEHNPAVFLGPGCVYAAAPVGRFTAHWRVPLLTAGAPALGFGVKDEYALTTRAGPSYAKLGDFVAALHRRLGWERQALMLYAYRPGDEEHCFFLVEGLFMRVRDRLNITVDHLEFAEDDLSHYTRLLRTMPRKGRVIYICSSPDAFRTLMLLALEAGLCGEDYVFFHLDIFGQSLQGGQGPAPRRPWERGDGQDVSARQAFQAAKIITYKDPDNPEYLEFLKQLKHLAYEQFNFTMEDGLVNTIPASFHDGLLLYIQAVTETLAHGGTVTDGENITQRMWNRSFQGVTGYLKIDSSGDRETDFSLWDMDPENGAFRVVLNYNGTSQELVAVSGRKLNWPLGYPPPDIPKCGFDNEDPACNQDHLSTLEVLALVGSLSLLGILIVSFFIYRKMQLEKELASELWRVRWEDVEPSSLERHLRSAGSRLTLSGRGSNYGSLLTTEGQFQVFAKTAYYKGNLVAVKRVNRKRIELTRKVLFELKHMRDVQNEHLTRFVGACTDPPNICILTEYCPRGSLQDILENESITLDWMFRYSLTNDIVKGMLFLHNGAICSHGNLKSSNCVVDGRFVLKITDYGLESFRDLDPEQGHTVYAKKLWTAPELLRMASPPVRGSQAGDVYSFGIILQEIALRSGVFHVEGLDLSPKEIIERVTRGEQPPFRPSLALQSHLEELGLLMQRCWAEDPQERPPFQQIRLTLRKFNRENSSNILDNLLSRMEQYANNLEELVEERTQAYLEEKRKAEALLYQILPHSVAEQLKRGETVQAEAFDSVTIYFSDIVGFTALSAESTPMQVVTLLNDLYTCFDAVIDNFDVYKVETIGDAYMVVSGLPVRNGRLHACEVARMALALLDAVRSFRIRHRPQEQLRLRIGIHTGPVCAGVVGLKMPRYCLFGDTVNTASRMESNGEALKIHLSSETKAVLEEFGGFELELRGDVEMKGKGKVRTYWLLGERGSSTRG
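HEK293 cells stably expressing human Npr1 and cGMP GloSensor pGS-40F, loaded 2 h with 2% GloSensor reagent, given compound 30 min at room temperature. Luminescence read before and 20 min after 0.1 nM hNppA.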
HEK cytotox = cytotoxic compounds in HEK 293 cells | HEK 293 viability, ATP luminescence (CellTiter-Glo), 48-72 h | 94,000 compounds, 6.6% hits | AID 1345083 | Potency, µM (titrated, usually from 115 µM), without a hit: top-dose activity change, negative = cytotoxicity, usual class: inhibitors; note: % is set by controls: 0 for no effect and ±100 for the full control effect; nearly all actives have a fitted effect of over 60% in size
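HEK 293 seeded at 250 cells/well receive compound via pintool. After 48 or 72 hr at 37 degree Celsius, 5% CO2 and 95% humidity, CellTiter-Glo is dispensed and luminescence read following 10 min at room temperature.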
GPT2 inh = GPT2 alanine aminotransferase inhibition; Recombinant GPT2, coupled pyruvate oxidase/HRP Amplex Red fluorescence; 100,000 compounds, 0.25% hits; Q8TD30; AID 1671188; Potency, µM (highest dose often 57.7 µM), for the others: at the top dose activity change, negative = inhibition, hits mostly inhibitors; note: % is set by controls: 0 for no effect and ±100 for the full control effect; nearly all actives have a fitted effect of over 60% in size
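GPT2 10ng/uL, a-KG 250uM, L-Ala 2mM, HEPES pH7.5 + 0.0001% Tween; 30 min RT. Then Amplex mix (PO/HRP/ThPP), 30 min RT dark, fluorescence. AOA 50uM used as positive control.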
3T3 cytotox = NIH 3T3 cell cytotoxicity | Potency, µM (top dose mostly 96.7 µM), without a hit: at the top dose activity change, negative = cytotoxicity, usual class: inhibitors | AID 1345082 | NIH 3T3 viability, CellTiter-Glo ATP luminescence, 48-72 h | 94,000 compounds, 4.3% hits; note: % is set by controls: 0 for no effect and ±100 for the full control effect; nearly all actives have a fitted effect of over 55% in size
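First NIH 3T3 cells are plated at 400 cells/well; next compound is pinned in; then plates incubate 48 or 72 hr at 37 °C; finally CellTiter-Glo is added and luminescence read after 10 min.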
FLuc SDR -ATP = binders stabilizing firefly luciferase, without ATP | shares compounds with FLuc inh-1 | Purified FLuc-C-HiBiT, Nano-Glo HiBiT luminescence, no ATP | Potency, µM (doses to about 32.7 µM), for inactives: at the highest dose activation (signal gain), hits mostly activators | 1,300 compounds, 7.8% hits | AID 1963318; note: nearly all actives have a fitted effect of over 55% in size
FLuc SDR ATP = binders stabilizing firefly luciferase, plus ATP | shares compounds with FLuc inh-1 | purified FLuc-C-HiBiT + ATP, HiBiT complementation luminescence | Potency, µM (titrated, usually from 32.7 µM), for the others: at the top dose activation (gain of signal), actives largely listed as activators | 1,300 compounds, 8.7% hits;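 note: signal reports ligand binding via conformational change of the enzyme rather than luciferase catalysis; % of control where 0% means no effect; nearly all actives have a fitted effect of over 55% in size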
FLuc inh-2 = inhibitors of firefly luciferase enzymatic activity; shares compounds with FLuc inh-1; purified FLuc-C-HiBiT enzyme, luciferin luminescence; Potency, µM (top dose mostly 32.7 µM), for the others: top-dose activity change, negative = inhibition, most hits filed as inhibitors; 1,300 compounds, 42% hits; AID 1963320; note: % is set by controls: 0 for no effect and ±100 for the full control effect; nearly all actives have a fitted effect of over 70% in size
* hit, by the source's call; i = inactive; ? = inconclusive; . = no result shown; [ ] = another dose, or the depositor's remark. Unless noted, calls come from the whole dose curve; as a rule, active = well fitted curve in the direction sought with a large enough effect; inconclusive = small, poorly fitted or top-dose-only effect, or another doubt; inactive = no such curve, though single readings can be large; an effect the other way counts as inactive or inconclusive. Potency is the fitted concentration of half-maximal effect.

SMILES	FLuc inh-1	hNpr1 antagonist	HEK cytotox	GPT2 inh	3T3 cytotox	FLuc SDR -ATP	FLuc SDR ATP	FLuc inh-2
CNC(=O)CCn1ncc2cc(OCc3ccccc3-c3cccc(NC(C)=O)c3)ccc21	8.9µM*	-19%	?	?	?	27%	?	3.1µM*
CC(=O)Nc1cc(-c2cn(C)c(=O)n3cc(COc4ccc(Cl)cc4)nc23)ccn1	i	-13%[70.6 µM]	-50%[172 µM]	i	-41%[138 µM]	.	.	.
CC(=O)NC1CCN(Cc2ccc(-c3ccsc3)cc2)C1 (stereo not drawn)	.	.	?	i	?	.	.	.
COCCN1Cc2ccc(NCC(C)C)nc2C(C)(C(=O)Nc2ccccc2)C1 (stereo not drawn)	i	-12%[70.6 µM]	?	3%[88.5 µM]	?	.	.	.
O=C(Cc1c[nH]c2ncc(-c3ccoc3)cc12)N1CCOCC1	i	-12%[70.6 µM]	?	i	?	.	.	.
O=C(Nc1cccc(Br)c1)c1cc(-c2ccc3c(c2)OCCO3)on1	.	.	.	.	.	?	?	0.99µM*
O=C(O)c1cccc(-c2noc(-c3cccc(Cl)c3)n2)c1	.	.	.	.	.	12µM*	0.022µM*	0.007µM*
COc1cccc(-c2cccc(C(=O)N3CCN(C(=O)NC4CCCC4)CC3)c2)c1	.	.	?	-1%	?	.	.	.
CCCCn1c(=O)c(C(=O)N2CCN([S+](=O)([O-])c3ccc(C)cc3)CC2)nc2cccnc21	.	.	?	i	?	.	.	.
COc1cccc([S+](=O)([O-])N2CCCC(C(=O)N3CCC(N4CCOCC4=O)CC3)C2)c1 (stereo not drawn)	.	.	-5%	i	-15%	.	.	.
CCOc1ccc(NC(=O)c2cc3c(N4CCSCC4)nc(C)cn3n2)cc1	i	8%	-10%	4%	-17%	.	.	.
CN(C)c1nc2c(c(=O)[nH]1)CCN(Cc1ccc(Cl)cc1F)CC2	i	0%	?	i	?	.	.	.
CC(=O)N1CC2(CCCN(CC3CCCCC3)C2)Cc2ccccc21 (stereo not drawn)	.	.	?	0%	?	.	.	.
COc1cccc(-n2nnc(-c3nc(-c4ccccc4F)no3)c2C)c1	.	.	.	.	.	18%	?	5.6µM*
CCNC(=O)N[C@@H]1C=C[C@@H](c2c(C)nn(-c3ccc(F)cc3)c2C)C1	6.3µM*	20µM*	89µM*	i	?	26%[49.3 µM]	?	?
COCCNC(=O)[C@@H](C)C1CC[C@@]2(C)Cc3sc(CSc4ccccc4)nc3[C@@H](C)[C@@H]2[C@H]1O (stereo partly drawn)	7.1µM*	11µM*	?	2%	?	28%	?	?
COC(=O)c1ccc2nc(C[C@@H]3C[C@@H](C(C)C)[C@H](CNC(=O)CCC(=O)O)C=C3C)[nH]c2c1	i	-2%	-13%	4%	-9%	.	.	.
Cc1ccc(NC(=O)c2cn3cc(-c4ccc(C)cc4)sc3n2)cc1	.	.	-11%	i	-15%	.	.	.
CC(=O)NC1CCN(Cc2cn(-c3ccc(C)cc3)nc2-c2cccc(C)c2)C1 (stereo not drawn)	13µM*	-1%	?	i	?	15%	9%	?
CCOc1ccc(C(=O)NC2CCCN(c3cc(-c4ccc(OC)cc4)[nH]n3)C2)cc1OCC (stereo not drawn)	i	1%	?	-5%	-15%	.	.	.
CCCn1ncc(-c2nc(-c3ccncc3)no2)c1C	2.5µM*	?	35µM*	-7%	?	?	?	8.8µM*
COC(=O)c1ccc2c(c1)/C(=C/c1cc(Br)c(O)c(Br)c1)C(=O)N2	.	.	.	.	.	5%	2%	9.9µM*
O=C(NN1CCCC1)NS(=O)(=O)c1ccc(Cl)cc1	.	.	.	-17%	.	.	.	.
CCOC(=O)[C@H]1[C@@H](O)C(=O)N(Cc2ccccc2)C12CCN(C(=O)OCC)CC2	.	.	i	.	?	.	.	.
COCCNC(=O)c1ccc(-c2ccc(N3CCCCC3)nc2)cc1	?	-1%	?	-3%	-12%	.	.	.
SMILES	FLuc inh-1	hNpr1 antagonist	HEK cytotox	GPT2 inh	3T3 cytotox	FLuc SDR -ATP	FLuc SDR ATP	FLuc inh-2
CCOc1ccccc1C(=O)Nc1nc2c(s1)CC(C)CC2 (stereo not drawn)	.	.	.	.	.	14%	8%	4.4µM*
COc1ccc(C)cc1NC(=O)c1ccc2c(c1)C(O)CCCCCN2C (stereo not drawn)	i	-17%	?	i	?	.	.	.
COc1ccc(-c2cc(N3CCCC(NC(=O)c4cccs4)C3)n[nH]2)cc1 (stereo not drawn)	14µM*	-18%	?	?	?	21%	13%	?
Cn1cc(CN2CC3(COCC(=O)N(Cc4cccc(OC(F)(F)F)c4)C3)C2)cn1	i	-16%[70.6 µM]	?	-4%[88.5 µM]	-19%[138 µM]	.	.	.
CCN1CCN(c2nc3c(s2)CN(C(=O)Cc2cccnc2)CC3)CC1	i	0%	?	i	?	.	.	.
O=C(Cc1ccc2c(c1)OCCCO2)NC1CCCc2c1[nH]c1c(Cl)cccc21 (stereo not drawn)	i	-6%	?	2%	?	.	.	.
COCCN1C(=O)CS(=O)(=O)C12CCN(C(=O)c1cccc(OC)c1)CC2	i	3%	-11%	?	-20%	.	.	.
COc1ccc2c(C)c(-c3nc(C4CCOC4)no3)oc2c1 (stereo not drawn)	13µM*	4%	?	2%	?	14%	13%	-18%
c1ccc2sc(-c3cc4c(c(OC5CCOC5)c3)OCCN(Cc3cccn3-c3nccs3)C4)nc2c1 (stereo not drawn)	.	.	.	.	.	14%	11%	-3%
COCCN1CCC2(C1)CN(C)c1ccc(C(=O)Nc3ccn(C)n3)cc12 (stereo not drawn)	.	.	.	.	.	?	?	10µM*
COc1ccc(-c2cc3c(=O)n(CCNC(=O)c4cccc(N(C)C)c4)ccn3n2)cc1	3.5µM*	-28%	?	i	-12%	28%	?	?
CCCN1CCc2nc(C(=O)Nc3ccccc3)oc2CC1	.	.	.	.	.	20%[49.3 µM]	18%[49.3 µM]	?
C[S+](=O)([O-])N1CCC(c2nnc3n2C(C(=O)NCc2ccccc2F)CC3)CC1 (stereo not drawn)	.	.	0%	-7%	-8%	.	.	.
CC(C)c1nc2c(c(-c3ccc(Cl)cc3)n1)CCN(C(=O)c1ccc(C(F)(F)F)cc1)CC2	.	.	?	i	?	.	.	.
CC(C)c1ccc(C(=O)Nc2cccc3cccnc23)cc1	.	.	.	.	.	18%	12%	?
c1cncc(CN2CCC[C@H]2c2nc(-c3ccc(-n4ccnc4)nc3)no2)c1	i	4%[70.6 µM]	?	1%[88.5 µM]	-13%[138 µM]	.	.	.
CNC(=O)[C@H]1C[C@]2(CCCCNC2=O)N(C(=O)c2ccco2)[C@H]1c1ccccc1	.	.	-18%	.	?	.	.	.

Screening data deposited in PubChem by National Center for Advancing Translational Sciences (NCATS).
